# Bioassay records from PubChem.
# Only some compounds are listed: those with a hit (about 13% of all), similar ones and a draw of the others.
# Pf growth 48h: inhibits P. falciparum growth in the first generation, 48 h; P. falciparum luciferase growth in erythrocytes, 48 h; Potency, µM (highest dose often 28.7 µM), without a hit: at the highest dose activity change, negative = inhibition, usual class: inhibitors; hit rate 5.9% among 310,000; note: potency is the fitted concentration of half-maximal effect
#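 Luciferase-expressing parasites in RBCs, 2% Hct / 0.1% parasitemia final; RPMI 1640 + 0.5% Albumax; 37 C, 5% CO2, one generation; luminescence read-out, lower signal = inhibition.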
# HCMV antiviral: blocks human cytomegalovirus replication. activity change, negative = inhibition, % at 57.5 µM. hit rate 4.5% among 410,000. AID 1259415. HFF cells, HCMV-luciferase reporter, 72 h; hits give low values; in the data active = activity change below about -60%; inconclusive = no clear call, values can overlap the other calls; inactive = above about -39%
#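 Luciferase read-out from HCMV-luciferase-infected HFFs (MOI 1 PFU/cell) 72 h post infection at 37C; compounds added after 16 h cell attachment; activity normalized between buffer-only basal and Salinomycin (10uM) inhibitor controls.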
# HCV inh: HCV inhibition | Potency, µM (highest dose often 41.8 µM), for the others: at the highest dose activity change, negative = inhibition, most hits filed as inhibitors | AID 651820 | Huh7.5.1 HCVcc-Cre infection, luciferase reporter, 44 h | hit rate 3.4% among 340,000; note: potency is the fitted concentration of half-maximal effect
#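 A cell-based infection assay in which seeded cells (1,000 per well) receive test compound after 4 h, are inoculated with HCVcc-Cre at approximately 0.5 moi, and are incubated 44 h before luminescence detection.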
# Pf growth 96h: inhibits malaria parasite growth, 96 h; P. falciparum luciferase reporter growth, 96 h; hit rate 6.9% among 320,000; Potency, µM (highest dose often 28.7 µM), inactives show at the top dose activity change, negative = inhibition, actives largely listed as inhibitors; note: potency is the fitted concentration of half-maximal effect
#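 Delayed-death screen, second-generation endpoint: infected erythrocytes, 2% hematocrit, 0.05% parasitemia final; 96 hours at 37 C, 5% CO2; luciferase detection reagent; luminescence decrease equals reduced growth.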
# Active calls of the source: *; i = inactive; ? = inconclusive; . = no result given. Unless noted, calls come from the whole dose curve; as a rule, active = well fitted inhibition curve with a large enough effect; inconclusive = small, poorly fitted or top-dose-only effect, or another doubt; inactive = no such curve, though single readings can be large or run the other way. % is set by controls: 0 for no effect and ±100 for the full control effect.
SMILES,Pf growth 48h,HCMV antiviral,HCV inh,Pf growth 96h
COc1ccc2c(Sc3ccccc3)c(C(=O)NCc3ccc(OC(C)C)cc3)[nH]c2c1,.,21,.,.
COc1ccc(S(=O)(=O)N(CC(=O)NCCC(C)C)c2ccccc2)cc1OC,?,?,5%,10%
Cc1cc(F)ccc1Nc1nc2ccc(Cl)cc2n2cnnc12,.,-35,.,.
C/C=C(\C)C(=O)N[C@@H](c1ccccc1)[C@@H](O)C(=O)O[C@H]1C[C@@]2(O)[C@@H](OC(=O)c3ccccc3)C3[C@](C)(C(=O)[C@H](OC(C)=O)C(=C1C)C2(C)C)[C@@H](O)C[C@H]1OC[C@@]31OC(C)=O (stereo partly drawn),?,?,-29%,0.033µM*
CCOC(=O)c1cccc(NC(=O)NC(C)c2c(-n3cccc3)sc3c2CCN(C)C3)c1 (stereo not drawn),.,-37,.,.
COc1cccc(-n2c(/C=C/c3ccc(O)c(O)c3)nc3ccccc3c2=O)c1,?,16,-19%,9.3µM*
CC(C)c1cccc(C2=CC(=O)C[C@H](c3ccc4c(c3)OCO4)C2)c1,13µM*,-16,?,8.3µM*
CCOC(=O)C1=C(C)N=C2SC(C)C(=O)N2C1/C=C/c1ccccc1OC (stereo not drawn),12µM*,-4,?,.
COc1ccc(CCNC(=O)CCS(=O)(=O)c2cc(Br)cc3c2N(C(C)=O)CC3)cc1OC,.,-1,.,.
CN1CCN(C(=O)c2sc(=S)n(-c3ccccc3)c2N)CC1,4%,-92*,19%,?
COc1ccc(Cl)cc1NC(=S)NCCSc1ccc(C)cc1,-16%,?,?,12µM*
COc1cc(O)c(C(CCN2CCOCC2)c2cc(OC)c(OC)c(OC)c2)c(OC)c1 (stereo not drawn),?,-3,?,?
COC(=O)c1cc(OC)c(OC)cc1NC(=O)c1ccc2c(c1)CCN2S(C)(=O)=O,.,-3,.,.
Cc1ccc(Cn2cc(C(=O)c3ccc(F)cc3)c(=O)c3cc4c(cc32)OCO4)cc1,.,8,.,.
CCOC(=O)c1c(NC(=O)CCCOc2ccc(Cl)cc2)sc2c1CCC2,.,10,.,.
Brc1cc2c(cc1/C=N/Nc1nc(N3CCCC3)nc(N3CCOCC3)n1)OCO2,?,-14,2.8µM*,?
CCC(C)NC(=O)CSC1=Nc2ccccc2C2=NC(CC(=O)NCc3ccc(F)cc3)C(=O)N12 (stereo not drawn),13µM*,-16,12%,?
COc1cccc2sc(N(CCN(C)C)C(=O)c3ccc4c(c3)CCCC4)nc12,10µM*,?,?,?
COc1ccc(OC)c(NC(=O)c2cnn(-c3ccc(C)cc3)c2C2CCNCC2)c1,.,-17,.,.
CCN(CC)S(=O)(=O)c1cccc(-c2csc(C)n2)c1,?,-20,-5%,-11%
O=C(Nc1ccc(N2CCN(C(=O)c3ccco3)CC2)cc1)c1ccc2c(c1)OCO2,13µM*,0,-2%,?
O=C(NC1CCCC1)C(c1ccccc1)n1c(-c2cccc3ccccc23)nc2ccccc21 (stereo not drawn),.,-20,.,.
CCCCNc1nc(Oc2ccc(OCCC)nn2)nc(N(C)C)n1,.,10,.,.
CC1Sc2ccc(S(=O)(=O)CCC(=O)N3CCN(c4ccccc4)CC3)cc2NC1=O (stereo not drawn),-3%,?,?,?
CN(CC(=O)Nc1ccccc1Cl)S(=O)(=O)c1ccc(C(=O)N2CCOCC2)s1,.,-12,.,.
SMILES,Pf growth 48h,HCMV antiviral,HCV inh,Pf growth 96h
COc1cc(-c2nc3c4ccccc4nc(=S)n3[nH]2)cc(OC)c1OC,?,101,-8%,-5%
CCC(COC)NC(=O)CCc1nnc(Cc2c[nH]c3ccccc23)o1 (stereo not drawn),6%,-13,9%,13µM*
Cn1cc(C(=O)c2ccc(Cl)cc2Cl)cc1C(=O)N/N=C(\N)COc1ccc(Cl)cc1Cl,?,?,13µM*,.
c1ccc(OCCOCCN2CCN(C(c3ccccc3)c3ccccc3)CC2)cc1,?,?,?,-23%
CSc1nnc(Cn2c(=O)sc3ccccc32)n1CCc1ccccc1,.,-6,-10%,13µM*
COc1ccc(NC(=O)c2nc(-c3ccc(C)cc3)n3c2CCCCC3)cc1,.,-25,.,.
CC1CCN(S(=O)(=O)c2ccc3c(c2)CCN3C(=O)Nc2ccc(Br)cc2)CC1,.,31,.,.
CC(C)c1cc(-c2nc(-c3ccc(Cl)cc3)no2)n[nH]1,.,-68*,.,.
CN1CCN(c2ccc(CNC(=O)C3(C)Cc4c(-c5ccc6c(c5)OCO6)ccnc4O3)cc2)CC1 (stereo not drawn),.,-1,.,.
COc1ccc(CNC(=O)Cn2c(=O)c3cccn3c3cccnc32)cc1,.,-22,.,.
CCCCNC(=O)Cn1c(=O)cc(C)c2c(C)nn(-c3cccc(Cl)c3C)c21,.,15,.,.
COc1ccc(N2CCN(c3ncnc4c3cnn4C)CC2)cc1,.,-61*,.,.
COCCn1c(=N)c(C(=O)NC(C)c2ccccc2)cc2c(=O)n3cc(C)ccc3nc21 (stereo not drawn),.,-40,.,.
CCOc1cc(N2CCOCC2)c(OCC)cc1NC(=O)COC(=O)c1cc2ccccc2cc1O,2%,32,?,0%
CC(C)NC(=O)Cc1csc2nc(-c3ccccc3)cn12,.,2,.,.
CCn1c(C(=O)N2CCC(C(=O)NCCc3ccc(OC)cc3OC)CC2)cc2sccc21,.,-19,.,.
CCCCCOc1ccc(Br)cc1/C(C)=N/NC1=NCCN1,5.2µM*,-92*,6.3µM*,?
CC(C)Nc1nc(NC(C)C)nc(N(C)N)n1,.,14,5.6µM*,3.7µM*
CCCNC(=O)Cn1nc(-c2ccc(F)cc2)c2cnc3ccc(F)cc3c21,.,16,.,.
FC(F)(F)c1cc(CO[C@@H]2CCCN[C@@H]2c2ccccc2)cc(C(F)(F)F)c1,12µM*,24,3.5µM*,?
Cc1ccc(Cc2nc3ccccc3nc2SCC(=O)Nc2ccc3c(c2)OCO3)cc1,.,-66*,.,.
CCc1cccc(-n2c(=O)c3cccnc3n2CC(=O)NCc2ccccc2Cl)c1,.,4,.,.
COc1ccc(-c2cnc[nH]2)cc1,i,0,19%,69%
COCC(=O)Nc1ccc2c(c1)[C@H]1C[C@@H](CC(=O)NCC3CC3)O[C@H](CO)[C@H]1O2,.,5,.,.
CCc1cc2c(=O)n(Cc3ccco3)c(SCC(=O)N3CCCc4ccccc43)nc2s1,9.3µM*,18,10µM*,14%
CC(C)c1cnc2c(c1SCC(=O)NCc1ccccc1)c(=O)n(C)c(=O)n2C,.,3,.,.
S=c1nc2ccccc2c2nc(-c3ccccc3Cl)[nH]n12,1.5µM*,12,-10%,1.7µM*
COc1ccc(CC(N)c2csc(NC(=O)c3ccccc3OC)n2)cc1 (stereo not drawn),.,-81*,.,.
O=C1N/C(=C/c2ccc(Br)s2)C(=O)N1c1ccccc1,38%,-62*,-2%,-20%
